Reference: PubChem BioAssay AID1159580 (chemical genetic matrix, 2015)
Screen size: about 5,500 compounds; about 2,000 (36%) were called active. Roughly 18% stayed inconclusive and do not appear here. No stated cut-off is given here; in the data, active means normalized growth mostly below about 0.91 (no sharp cut-off); inconclusive means no clear call, values can overlap the other calls; inactive means mostly above about 0.92. The list shows a part of the results.

Assay: chemical genetic growth profiling, strain panel (AID 1159580);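 further: tested at 20 µM; growth read once vehicle control cultures reached saturation at 30 °C; 1 = growth at the plate median or of vehicle wells; lower values mean less growth of the strain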
Conditions: growth OD

Measured: normalized growth

Nc1ccn(C2O[C@H](CO)[C@@H](O)[C@H]2O)c(=O)n1 (some centres undefined)
inactive: S. cerevisiae deletion strains, locus YJR075W, strain HOC1, hits give low values 1.02 | S. cerevisiae deletion strains, locus YKL009W, strain mrt4, hits give low values 1.04 | S. cerevisiae deletion strains, locus YKL068W, hits give low values 1 | S. cerevisiae deletion strains, locus YKL085W, strain MDH1 (second series), hits give low values 1 | S. cerevisiae deletion strains, locus YKL085W, strain MDH1, hits give low values 1 | S. cerevisiae deletion strains, locus YKL160W, strain elf1, hits give low values 0.994 | S. cerevisiae deletion strains, locus YKL190W, strain CNB1, hits give low values 0.989 | S. cerevisiae deletion strains, locus YKR001C, strain vps1, hits give low values 1.03 | S. cerevisiae deletion strains, locus YKR026C, strain gcn3, hits give low values 1 | S. cerevisiae deletion strains, locus YKR091W, strain srl3, hits give low values 0.986 | S. cerevisiae deletion strains, locus YLL001W, strain dnm1, hits give low values 0.989 | S. cerevisiae deletion strains, locus YLL026W, hits give low values 0.994 | S. cerevisiae deletion strains, locus YLL041C, strain sdh2, hits give low values 0.987 | S. cerevisiae deletion strains, locus YLR027C, strain aat2, hits give low values 0.984 | S. cerevisiae deletion strains, locus YLR039C, strain RIC1, hits give low values 1.01 | S. cerevisiae deletion strains, locus YLR058C, strain SHM2, hits give low values 0.998 | S. cerevisiae deletion strains, locus YLR102C, strain apc9, hits give low values 1.01 | S. cerevisiae deletion strains, locus YLR113W, strain HOG1, hits give low values 1.01 | S. cerevisiae deletion strains, locus YLR221C, strain rsa3, hits give low values 1 | S. cerevisiae deletion strains, locus YLR258W, strain gsy2, hits give low values 1 | S. cerevisiae deletion strains, locus YLR262C, strain YPT6 (second series), hits give low values 0.992 | S. cerevisiae deletion strains, locus YLR262C, strain YPT6, hits give low values 1.05 | S. cerevisiae deletion strains, locus YLR268W, strain sec22, hits give low values 1.05 | S. cerevisiae deletion strains, locus YLR320W, strain mms22, hits give low values 0.995 | S. cerevisiae deletion strains, locus YLR330W, strain CHS5, hits give low values 0.986 | S. cerevisiae deletion strains, locus YLR342W, strain FKS1 (second series), hits give low values 1.02 | S. cerevisiae deletion strains, locus YLR342W, strain FKS1, hits give low values 0.995 | S. cerevisiae deletion strains, locus YLR357W, strain rsc2, hits give low values 0.964 | S. cerevisiae deletion strains, locus YLR370C, strain arc18, hits give low values 0.998 | S. cerevisiae deletion strains, locus YLR371W, strain rom2, hits give low values 1.01 | S. cerevisiae deletion strains, locus YLR384C, strain iki3, hits give low values 1 | S. cerevisiae deletion strains, locus YLR418C, strain cdc73, hits give low values 1.01 | S. cerevisiae deletion strains, locus YML016C, strain PPZ1, hits give low values 1 | S. cerevisiae deletion strains, locus YML032C, strain rad52, hits give low values 0.993 | S. cerevisiae deletion strains, locus YML120C, strain ndi1, hits give low values 0.979 | S. cerevisiae deletion strains, locus YML124C, strain tub3, hits give low values 1.01 | S. cerevisiae deletion strains, locus YMR058W, strain fet3, hits give low values 0.983 | S. cerevisiae deletion strains, locus YMR078C, strain ctf18, hits give low values 1.02 | S. cerevisiae deletion strains, locus YMR125W, strain sto1, hits give low values 0.973 | S. cerevisiae deletion strains, locus YMR129W, hits give low values 0.991 | S. cerevisiae deletion strains, locus YMR205C, strain PFK2, hits give low values 0.998 | S. cerevisiae deletion strains, locus YMR223W, strain ubp8, hits give low values 1.02 | S. cerevisiae deletion strains, locus YMR231W, strain pep5, hits give low values 0.979 | S. cerevisiae deletion strains, locus YMR307W, strain GAS1, hits give low values 1.05 | S. cerevisiae deletion strains, locus YNL067W, strain RPL9B, hits give low values 1.03 | S. cerevisiae deletion strains, locus YNL071W, strain lat1, hits give low values 0.983 | S. cerevisiae deletion strains, locus YNL128W, strain TEP1, hits give low values 1.01 | S. cerevisiae deletion strains, locus YNL153C, strain GIM3, hits give low values 1.03 | S. cerevisiae deletion strains, locus YNL183C, strain NPR1, hits give low values 0.933 | S. cerevisiae deletion strains, locus YNL209W, strain ssb2, hits give low values 0.992 | S. cerevisiae deletion strains, locus YNL233W, strain BNI4, hits give low values 1.05 | S. cerevisiae deletion strains, locus YNL248C, strain rpa49, hits give low values 0.984 | S. cerevisiae deletion strains, locus YNL250W, strain rad50, hits give low values 1 | S. cerevisiae deletion strains, locus YNL271C, strain bni1, hits give low values 1.01 | S. cerevisiae deletion strains, locus YNL298W, strain CLA4, hits give low values 1 | S. cerevisiae deletion strains, locus YNL307C, strain MCK1, hits give low values 1.02 | S. cerevisiae deletion strains, locus YNL322C, strain KRE1 (second series), hits give low values 1.01 | S. cerevisiae deletion strains, locus YNR049C, strain mso1, hits give low values 0.985 | S. cerevisiae deletion strains, locus YNR052C, strain pop2, hits give low values 1.01 | S. cerevisiae deletion strains, locus YOL006C, strain TOP1, hits give low values 1.09 | S. cerevisiae deletion strains, locus YOL012C, strain htz1 0.74 | S. cerevisiae deletion strains, locus YOL147C, strain pex11, hits give low values 1 | S. cerevisiae deletion strains, locus YOR001W, strain rrp6, hits give low values 0.98 | S. cerevisiae deletion strains, locus YOR061W, strain CKA2, hits give low values 1.01 | S. cerevisiae deletion strains, locus YOR069W, strain VPS5, hits give low values 1.01 | S. cerevisiae deletion strains, locus YOR070C, strain gyp1, hits give low values 1 | S. cerevisiae deletion strains, locus YOR080W, strain dia2, hits give low values 1 | S. cerevisiae deletion strains, locus YOR083W, strain WHI5, hits give low values 0.992 | S. cerevisiae deletion strains, locus YOR106W, strain vam3, hits give low values 1.02 | S. cerevisiae deletion strains, locus YOR136W, strain idh2, hits give low values 1.01 | S. cerevisiae deletion strains, locus YOR144C, strain elg1, hits give low values 1.01 | S. cerevisiae deletion strains, locus YOR184W, strain ser1, hits give low values 1.02 | S. cerevisiae deletion strains, locus YOR231W, strain MKK1, hits give low values 0.997 | S. cerevisiae deletion strains, locus YOR265W, strain rbl2, hits give low values 0.988 | S. cerevisiae deletion strains, locus YOR270C, strain vph1, hits give low values 0.956 | S. cerevisiae deletion strains, locus YOR290C, strain snf2, hits give low values 0.989 | S. cerevisiae deletion strains, locus YOR316C, strain cot1, hits give low values 1.01 | S. cerevisiae deletion strains, locus YPL051W, strain arl3, hits give low values 1 | S. cerevisiae deletion strains, locus YPL055C, strain LGE1, hits give low values 1.01 | S. cerevisiae deletion strains, locus YPL078C, strain atp4, hits give low values 0.993 | S. cerevisiae deletion strains, locus YPL106C, strain sse1, hits give low values 0.992 | S. cerevisiae deletion strains, locus YPL240C, strain hsp82, hits give low values 1 | S. cerevisiae deletion strains, locus YPL256C, strain CLN2, hits give low values 1 | S. cerevisiae deletion strains, locus YPR119W, strain clb2, hits give low values 0.996 | S. cerevisiae deletion strains, locus YPR141C, strain kar3, hits give low values 1.01 | S. cerevisiae deletion strains, locus YPR163C, strain tif3, hits give low values 1.01 | S. cerevisiae deletion strains, locus YPR167C, strain met16, hits give low values 1.01 | S. cerevisiae deletion strains, strain wtn01, hits give low values 1.05 | S. cerevisiae strains, strain wild type, hits give low values 0.98
